# Laboratory results reported in PubChem BioAssay AID687016 (The Scripps Research Institute Molecular Screening Center, 2013).
# The campaign covered roughly 370,000 compounds. About 2,800 (0.76%) were called active. This is one part of a sample in which actives are shown more often than they occur. No stated cut-off is given here; in the data, active means inhibition above about 21%; inactive means the rest.
# Biological target: E3 ubiquitin-protein ligase UHRF1 (Homo sapiens) (UniProt Q96T88)
# Experiment: blockers of UHRF1 binding to methyl-oligo – biochemical, TR-FRET, human UHRF1, single concentration, counter-screen for MBD2 inhibitor project, primary screen (AID 687016);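 further: UHRF1 SRA domain binding a hemimethylated CpG hairpin DNA probe; 0% = median of test compound wells and 100% = reference inhibitor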
# Details: UHRF1 binding to methylated oligo, at 4.4 µM, active compounds read high
# Sequence of E3 ubiquitin-protein ligase UHRF1 (Homo sapiens) (Q96T88 whole entry, looked up, the tested form may be a part): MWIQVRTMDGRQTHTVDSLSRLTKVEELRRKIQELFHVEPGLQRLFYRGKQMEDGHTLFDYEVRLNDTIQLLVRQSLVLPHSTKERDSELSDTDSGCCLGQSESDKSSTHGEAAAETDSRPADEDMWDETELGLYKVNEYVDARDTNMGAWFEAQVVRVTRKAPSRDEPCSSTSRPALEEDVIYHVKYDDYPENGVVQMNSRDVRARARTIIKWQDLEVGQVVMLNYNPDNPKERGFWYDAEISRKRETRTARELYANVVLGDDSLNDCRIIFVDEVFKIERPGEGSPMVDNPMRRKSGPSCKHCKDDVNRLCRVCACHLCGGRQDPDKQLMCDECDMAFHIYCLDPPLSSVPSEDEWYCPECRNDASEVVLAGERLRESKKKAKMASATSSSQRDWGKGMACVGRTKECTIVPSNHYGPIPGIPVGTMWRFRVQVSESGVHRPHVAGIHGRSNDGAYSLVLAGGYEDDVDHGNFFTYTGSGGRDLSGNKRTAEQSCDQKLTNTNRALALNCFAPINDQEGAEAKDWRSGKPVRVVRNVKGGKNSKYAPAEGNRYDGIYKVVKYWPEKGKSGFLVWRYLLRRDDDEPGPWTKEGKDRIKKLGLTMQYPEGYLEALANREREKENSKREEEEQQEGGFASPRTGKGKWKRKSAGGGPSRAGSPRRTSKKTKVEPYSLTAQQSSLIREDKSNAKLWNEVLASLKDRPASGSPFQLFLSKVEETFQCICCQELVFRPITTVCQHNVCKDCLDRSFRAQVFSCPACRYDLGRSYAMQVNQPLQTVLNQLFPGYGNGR
row,Structure (SMILES),inhibition
1,COC(=O)Cc1csc(/N=C/c2c(O)n(-c3cccc(C(F)(F)F)c3)c(=O)c3ccccc23)n1,20.8% (active)
2,O=C(OC12CCCN(C1)/C(=C/c1cccnc1)C2)C1CCCC1 (configuration not stated),-1.46% (inactive)
3,C=CCN1C(=O)[C@@H](CC(=O)NCCCOCCCC)[C@]2(C(=O)OCC)CCCCC/C=C/12,-0.5% (inactive)
4,O=C(CSc1nc2c(c(=O)[nH]1)CCCC2)N1CCCCC1,4.3% (inactive)
5,CCN(CC(=O)Nc1ccc(NC(C)=O)cc1)C(=O)C1CC(=O)N(c2ccc3c(c2)OCCO3)C1 (configuration not stated),1.89% (inactive)
6,O=C(COC(=O)c1cccc(Cl)c1)NC(=O)NCc1ccccc1,-0.3% (inactive)
7,CCOC(=O)[C@]12CCCCC/C=C\1N(Cc1ccc(OC)cc1)C(=O)[C@H]2CC(=O)NCc1ccc(C)o1,-2.03% (inactive)
8,CCOCCOC(=O)C1=C(C)NC(=O)NC1c1ccc2c(c1)OCO2 (configuration not stated),31.3% (active)
9,CCC(=O)OCCCN1C(=O)CCC12CCC(c1ccccc1)CC2 (configuration not stated),-3.69% (inactive)
10,O=C(CSc1nnc(COc2ccccc2)n1Cc1ccco1)c1ccc2ccccc2c1,-1.9% (inactive)
11,COc1ccc(-n2c(SCC(=O)NC3CCCC3)nnc2-c2ccncc2)cc1,0.14% (inactive)
12,CC(C)(C)NC(=O)C(c1cccnc1)N(C(=O)c1cnco1)c1ccc(C(C)(C)C)cc1 (configuration not stated),-2.85% (inactive)
13,Cc1cc2c(c(=O)n1Cc1ccco1)C(c1ccccc1)C(C#N)=C(N)O2 (configuration not stated),32.8% (active)
14,COc1ccc(-n2c(SCC(=O)Nc3ccccc3-c3ccccc3)nnc2-c2cccnc2)cc1,1.25% (inactive)
15,Cc1cc(C)c(C#N)c(SCC(=O)NN2CC(=O)N(c3ccccc3F)CC2=O)n1,1.74% (inactive)
16,CN(C)C(=O)c1cccc(-c2cnc3c(NC=O)cc(-c4ccc(C(=O)N5CCOCC5)cc4)cn23)c1,-6.57% (inactive)
17,CCOC(=O)N1CCN(Cc2nc3c(c(=O)n(C)c(=O)n3C)n2Cc2ccccc2)CC1,1.75% (inactive)
18,COC(=O)c1ccc2nc(-c3ccc(OC)c(OC)c3)c(Cc3ccccc3)n2c1,14.6% (inactive)
19,CCCCNC(=O)C[C@@H]1C(=O)N(CCc2ccc(Cl)cc2)C2=CCCC[C@]21C(=O)OCC,-3.97% (inactive)

row,Structure (SMILES),inhibition
1,CCC(C(=O)OC)n1cnc2scc(-c3ccc(C)cc3)c2c1=O (configuration not stated),0.64% (inactive)
2,CN(C)[C@H]1CCN(c2cccc3c2S(=O)(=O)N2CC[C@H](C2)O3)C1,-0.6% (inactive)
3,COC(=O)C1CN(CCc2ccccc2)CCS(=O)(=O)N1Cc1ccc(F)cc1 (configuration not stated),2.78% (inactive)
4,CCCSc1ccc([C@H]2N[C@@](Cc3ccccc3)(C(=O)OC)[C@H]3C(=O)N(C)C(=O)[C@@H]23)cc1,2.8% (inactive)
5,COCCOC(=O)C1=C(C)NC(=O)NC1c1cc2c(cc1Br)OCO2 (configuration not stated),0.79% (inactive)
6,CC(C)C(C#CC1CC1)N(Cc1ccc2c(c1)OCO2)C(N)=NC(=O)/C=C/c1cccc(C(F)(F)F)c1 (configuration not stated),-0.23% (inactive)
7,COCCN(C(=O)c1ccco1)c1nnc(-c2ccc(OC)cc2)s1,-1.02% (inactive)
8,Cc1ccc(C)c(NC(=O)CCS(=O)(=O)c2ccccc2)c1,5.41% (inactive)
9,C=C(C)C#CC(Cc1ccccc1)N(CC1CC1)/C(N)=N/C(=O)OCc1ccccc1 (configuration not stated),-3.18% (inactive)
10,CC(C)CC(COCc1ccc(Cl)cc1)N1CCN(C(=O)c2ccc(C(F)(F)F)cc2)CCC1=O (configuration not stated),10.1% (inactive)
11,CCCCC(=O)Nc1ccc(C(=O)NCCCn2ccnc2)cc1,-2.85% (inactive)
12,COC(=O)c1ccc(NC(=S)NN2CCOCC2)cc1,-1.42% (inactive)
13,CC(C)c1ccc(C(=O)OC2CCOC2=O)cc1 (configuration not stated),0.68% (inactive)
14,O=C(COc1cccc(Cl)c1)NCc1ccccc1,36% (active)
15,COc1ccc2c(c1)CN1CN(CCc3ccccc3)S(=O)(=O)CC21 (configuration not stated),-5.7% (inactive)
16,Cc1cc(NC(=O)COC(=O)COc2ccc(Cl)cc2C)c([N+](=O)[O-])cc1C,23% (active)
17,Cc1ccc(-n2c(SCC(=O)Nc3cccc4ccccc34)nnc2-c2ccco2)cc1,-0.24% (inactive)
18,CC1(C)Cc2c(C#N)c(SCc3nc4ccccc4[nH]3)nc(N3CCOCC3)c2CO1,25.8% (active)
19,O=C(CSc1nnc(COc2ccccc2)n1-c1ccc(Cl)cc1)Nc1ccc2c(c1)OCO2,1.16% (inactive)

row,Structure (SMILES),inhibition
1,Cc1ccc(-n2c(SCC(=O)Nc3cccc4ccccc34)nnc2-c2ccccn2)cc1,0.12% (inactive)
2,O=C(NCC(c1cccs1)N1CCOCC1)c1cc(Cl)ccc1[N+](=O)[O-] (configuration not stated),29.1% (active)
3,CC(C)CNc1cccc2c1S(=O)(=O)N(Cc1cn(Cc3ccccc3C(F)(F)F)nn1)Cc1ccccc1O2,1.83% (inactive)
4,CCOC(=O)[C@]12CCCC=C1N(Cc1ccc(OC)cc1)C(=O)[C@@H]2CC(=O)N1CCOCC1,-0.91% (inactive)
5,Cc1cc(C)cc(OCC(=O)Nc2cc(NC(=O)COc3cc(C)cc(C)c3)cc(C(=O)O)c2)c1,-0.86% (inactive)
6,Cc1cc(C)cc(NC(=O)N2CCC(N(C)CCC(C)C)CC2)c1,0.51% (inactive)
7,CCN(CC)CCNC(=O)Cn1cnc2sc(C)c(S(=O)(=O)N3CCOCC3)c2c1=O,6.01% (inactive)
8,CCN(CCO)C(=S)Nc1cc(C(=O)OC)ccc1C(=O)OC,2.08% (inactive)
9,COc1nc(-c2ccc(Cl)cc2)ccc1-c1noc(-c2cccs2)n1,37.1% (active)
10,Cc1ccc(C(=O)OCC(=O)NC2CCCCCCC2)cc1C,0.37% (inactive)
11,O=C(NCCCc1ccccc1)[C@H](Cc1ccccc1)NC1(C(=O)NCCc2c[nH]c3ccccc23)CCC1,0.93% (inactive)
12,CCOc1ccc(Oc2c(Cl)cnn(-c3ccc(C)cc3)c2=O)cc1,0.41% (inactive)
13,O=C(Cn1cnc2ccccc21)N/N=C/c1ccco1,-2.46% (inactive)
14,COc1ccc(C(C)C)cc1-c1ccc2nncn2c1,42.2% (active)
15,O=C(CSc1nc2ccccc2nc1N1CCCCC1)N1CCN(S(=O)(=O)c2cccc([N+](=O)[O-])c2)CC1,-2.11% (inactive)
16,Cc1cc(/C=N/n2cnnc2)c(C)n1-c1cccc(C(=O)O)c1,60% (active)
17,O=c1ccc2c(-c3ccccc3S(=O)(=O)O)c3ccc(O)c(O)c3oc-2c1O,82.5% (active)
18,O=C(NCc1ccco1)C1CCCN(S(=O)(=O)c2ccc(Cl)s2)C1 (configuration not stated),-1.18% (inactive)
19,CC(=O)c1ccc(OCC(=O)N(C)C2CCS(=O)(=O)C2)cc1 (configuration not stated),1.81% (inactive)
